We go through twelve compounds from ChEMBL document CHEMBL3988442, “University of Dundee, Small-Polar-MMV Screening Library” (2021).

For part of these data: Potency and affinity values are given separately.

Common to all, as to design: scale not given: direction of the effect not stated beside the values
The target of experiment [1] is Protein translocase subunit SecA (Escherichia coli (strain K12)) (UniProt P10408). The experiment is described as follows: Assay to Identify E. coli SecA ATPase Inhibitors. The format is functional. The conditions noted are these: 30 µM.
Chain of Protein translocase subunit SecA (Escherichia coli (strain K12)) (P10408 whole entry): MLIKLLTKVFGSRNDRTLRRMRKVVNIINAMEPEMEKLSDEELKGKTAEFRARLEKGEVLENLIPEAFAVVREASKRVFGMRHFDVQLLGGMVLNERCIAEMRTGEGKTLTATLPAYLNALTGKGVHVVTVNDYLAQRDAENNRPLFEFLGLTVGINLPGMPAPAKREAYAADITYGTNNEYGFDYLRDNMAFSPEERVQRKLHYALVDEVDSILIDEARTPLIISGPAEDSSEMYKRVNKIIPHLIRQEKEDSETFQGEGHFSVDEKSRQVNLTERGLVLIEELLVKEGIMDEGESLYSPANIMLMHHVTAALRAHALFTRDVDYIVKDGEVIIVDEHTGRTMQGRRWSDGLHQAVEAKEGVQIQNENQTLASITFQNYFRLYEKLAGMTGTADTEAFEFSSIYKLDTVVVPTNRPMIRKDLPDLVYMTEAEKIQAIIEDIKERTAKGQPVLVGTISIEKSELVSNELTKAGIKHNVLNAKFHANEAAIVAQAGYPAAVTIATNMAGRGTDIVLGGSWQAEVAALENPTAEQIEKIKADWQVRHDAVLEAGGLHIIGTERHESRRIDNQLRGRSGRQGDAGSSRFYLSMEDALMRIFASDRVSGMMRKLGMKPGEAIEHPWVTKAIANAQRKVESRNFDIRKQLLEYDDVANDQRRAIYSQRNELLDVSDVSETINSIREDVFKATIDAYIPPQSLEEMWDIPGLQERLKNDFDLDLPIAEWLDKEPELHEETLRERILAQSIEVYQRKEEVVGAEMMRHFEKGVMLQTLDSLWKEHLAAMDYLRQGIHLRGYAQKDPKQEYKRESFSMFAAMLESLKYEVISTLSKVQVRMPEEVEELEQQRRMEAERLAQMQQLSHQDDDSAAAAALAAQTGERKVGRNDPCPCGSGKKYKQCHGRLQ
Experiment [2] concerns the target T1, Ubiquitin-activating enzyme e1, putative (Leishmania donovani (strain BPK282A1)) (UniProt E9BSI1).
T1 sequence (whole entry): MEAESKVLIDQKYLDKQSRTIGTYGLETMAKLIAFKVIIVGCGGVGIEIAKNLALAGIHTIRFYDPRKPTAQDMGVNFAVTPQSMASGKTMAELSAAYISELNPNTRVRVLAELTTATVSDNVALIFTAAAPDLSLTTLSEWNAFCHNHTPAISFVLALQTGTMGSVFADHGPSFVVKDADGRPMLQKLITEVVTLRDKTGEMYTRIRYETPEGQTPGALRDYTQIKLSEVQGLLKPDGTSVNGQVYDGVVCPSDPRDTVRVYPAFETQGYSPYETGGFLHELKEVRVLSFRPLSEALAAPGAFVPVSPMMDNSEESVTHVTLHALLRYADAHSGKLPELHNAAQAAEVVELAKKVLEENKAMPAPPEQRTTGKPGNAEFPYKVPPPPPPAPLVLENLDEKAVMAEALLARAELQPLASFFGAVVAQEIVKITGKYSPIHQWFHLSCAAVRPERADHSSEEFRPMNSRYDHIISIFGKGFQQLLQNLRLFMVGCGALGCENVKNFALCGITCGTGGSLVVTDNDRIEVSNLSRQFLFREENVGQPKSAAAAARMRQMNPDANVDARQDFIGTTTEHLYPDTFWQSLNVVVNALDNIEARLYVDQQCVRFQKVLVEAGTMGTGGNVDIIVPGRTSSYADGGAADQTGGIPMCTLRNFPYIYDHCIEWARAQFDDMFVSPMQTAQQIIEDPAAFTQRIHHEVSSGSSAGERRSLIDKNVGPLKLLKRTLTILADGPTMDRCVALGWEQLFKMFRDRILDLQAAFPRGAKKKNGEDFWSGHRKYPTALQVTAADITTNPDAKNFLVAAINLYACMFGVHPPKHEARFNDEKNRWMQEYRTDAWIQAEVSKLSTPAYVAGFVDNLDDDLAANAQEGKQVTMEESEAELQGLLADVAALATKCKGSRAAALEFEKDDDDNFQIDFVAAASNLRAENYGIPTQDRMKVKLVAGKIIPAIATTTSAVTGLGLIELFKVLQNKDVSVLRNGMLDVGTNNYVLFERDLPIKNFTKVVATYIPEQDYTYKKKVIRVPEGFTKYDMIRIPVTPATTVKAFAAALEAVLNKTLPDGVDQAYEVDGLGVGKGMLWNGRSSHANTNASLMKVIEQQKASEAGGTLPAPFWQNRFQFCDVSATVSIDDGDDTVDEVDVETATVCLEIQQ
The experiment can be described thus: Leishmania donovani Ubiquitin Activating Enzyme (LdE1). It is filed as functional. Particulars: 30 µM.

In experiment [3] the target is Sialic acid-binding Ig-like lectin 9 (Homo sapiens) (UniProt Q9Y336). The experiment is described as follows: Hs-Siglec9 ALPHAscreen SOP 20170721. Particulars: 10 µM.
Chain of Sialic acid-binding Ig-like lectin 9 (Homo sapiens) (Q9Y336 whole entry): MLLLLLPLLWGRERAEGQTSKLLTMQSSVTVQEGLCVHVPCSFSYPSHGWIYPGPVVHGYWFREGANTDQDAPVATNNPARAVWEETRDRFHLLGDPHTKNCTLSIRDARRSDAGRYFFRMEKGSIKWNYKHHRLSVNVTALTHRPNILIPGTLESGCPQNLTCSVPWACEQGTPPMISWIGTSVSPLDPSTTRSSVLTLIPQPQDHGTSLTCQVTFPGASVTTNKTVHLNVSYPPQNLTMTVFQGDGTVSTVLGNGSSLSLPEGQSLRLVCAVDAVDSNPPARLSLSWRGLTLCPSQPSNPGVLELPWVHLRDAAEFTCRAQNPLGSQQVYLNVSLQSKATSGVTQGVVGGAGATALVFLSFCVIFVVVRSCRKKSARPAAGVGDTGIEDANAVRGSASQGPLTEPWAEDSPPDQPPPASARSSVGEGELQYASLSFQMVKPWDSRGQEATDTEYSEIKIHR
Experiment [4] concerns Trypanosoma cruzi. The experiment can be described thus: Trypanosoma cruzi phosphomannomutase and mannose-1-phosphate guanylyltransferase assay. It is filed as functional. Particulars: 10 µM.
In experiment [5] the target is T2, Arginase-2, mitochondrial (Homo sapiens) (UniProt P78540).
T2 sequence (whole entry): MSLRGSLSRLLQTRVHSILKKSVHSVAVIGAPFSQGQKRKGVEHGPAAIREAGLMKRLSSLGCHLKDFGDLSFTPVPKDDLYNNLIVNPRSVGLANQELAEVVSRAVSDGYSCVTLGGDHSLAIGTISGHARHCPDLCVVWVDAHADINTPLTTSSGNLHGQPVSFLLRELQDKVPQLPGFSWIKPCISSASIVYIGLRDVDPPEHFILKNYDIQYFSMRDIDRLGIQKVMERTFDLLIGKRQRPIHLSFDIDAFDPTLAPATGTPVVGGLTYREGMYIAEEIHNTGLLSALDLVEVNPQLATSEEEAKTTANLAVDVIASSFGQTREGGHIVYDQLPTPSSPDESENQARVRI
The experiment is described as follows: in vitro enzyme assay to detect the production of urea directly proportional to the activity of Arginase II. Further: in the data most compounds retested in dose-response had high values. Particulars: 33.3 µM. It is filed as functional.

Experiment [6] has as its target T3, Proteasome subunit beta (Trypanosoma cruzi) (UniProt O96673).
T3 sequence (whole entry): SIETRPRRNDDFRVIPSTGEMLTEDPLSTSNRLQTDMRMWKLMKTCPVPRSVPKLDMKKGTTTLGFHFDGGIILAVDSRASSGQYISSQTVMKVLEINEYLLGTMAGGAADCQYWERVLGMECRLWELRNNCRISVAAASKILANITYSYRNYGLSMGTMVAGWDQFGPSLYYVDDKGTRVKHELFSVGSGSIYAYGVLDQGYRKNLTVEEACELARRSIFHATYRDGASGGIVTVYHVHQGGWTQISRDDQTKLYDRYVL
The experiment is described as follows: Trypanosoma cruzi proteasome chymotrypsin-like activity (TcProtChymo) assay. Further: in the data most compounds retested in dose-response had high values. The format is functional. Particulars: 9.37 µM.

For experiment [7], the species on record is Homo sapiens. The experiment can be described thus: To identify inhibition of the IFN signalling (Jak-Stat) pathway via expression of an eGFP reporter gene under the control of an IFN-stimulated response element (ISRE) containing MxA promoter. The conditions noted are these: 30 µM. It is filed as functional.
In experiment [8] the target is T4, Tyrosyl-tRNA synthetase, putative (Trypanosoma cruzi (strain CL Brener)) (UniProt Q4DSP6).
T4 sequence (whole entry): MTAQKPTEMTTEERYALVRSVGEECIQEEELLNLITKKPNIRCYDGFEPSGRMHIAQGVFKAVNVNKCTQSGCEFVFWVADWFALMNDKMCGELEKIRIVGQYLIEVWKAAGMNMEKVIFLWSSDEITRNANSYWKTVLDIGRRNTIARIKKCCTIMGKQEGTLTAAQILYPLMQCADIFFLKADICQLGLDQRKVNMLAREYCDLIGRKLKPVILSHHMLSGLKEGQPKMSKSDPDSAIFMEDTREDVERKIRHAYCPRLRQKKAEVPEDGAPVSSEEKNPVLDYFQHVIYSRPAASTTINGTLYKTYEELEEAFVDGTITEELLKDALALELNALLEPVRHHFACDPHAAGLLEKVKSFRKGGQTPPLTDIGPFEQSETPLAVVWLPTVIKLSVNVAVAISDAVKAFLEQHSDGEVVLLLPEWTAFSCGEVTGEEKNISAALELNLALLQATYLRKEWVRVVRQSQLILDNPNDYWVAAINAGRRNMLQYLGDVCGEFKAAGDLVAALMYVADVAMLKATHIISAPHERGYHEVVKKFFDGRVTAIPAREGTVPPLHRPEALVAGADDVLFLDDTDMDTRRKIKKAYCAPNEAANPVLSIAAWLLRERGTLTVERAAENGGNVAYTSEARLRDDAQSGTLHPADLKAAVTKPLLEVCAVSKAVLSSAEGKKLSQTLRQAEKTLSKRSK
The experiment is described as follows: Trypanosoma cruzi tyrosyl tRNA synthetase (TcYRS) _High Tyrosine SOP. Further: in the data most compounds retested in dose-response had high values. It is filed as functional. The conditions noted are these: 30 µM.

For experiment [9], the target named is T4, Tyrosyl-tRNA synthetase, putative (Trypanosoma cruzi (strain CL Brener)). The experiment is described as follows: Trypanosoma cruzi tyrosyl tRNA synthetase (TcYRS) SOP. It is filed as functional. The conditions noted are these: 30 µM.
Experiment [10] concerns the target Chromo domain-containing protein 1 (Saccharomyces cerevisiae (strain ATCC 204508 / S288c) (Baker's yeast)) (UniProt P32657). The experiment can be described thus: ScCHD-1 Enzyme Inhibition Assay. Further: in the data most compounds retested in dose-response had high values. The format is functional. The conditions noted are these: 30 µM.

Chain of Chromo domain-containing protein 1 (Saccharomyces cerevisiae (strain ATCC 204508 / S288c) (Baker's yeast)) (P32657 whole entry, the tested form may be a part): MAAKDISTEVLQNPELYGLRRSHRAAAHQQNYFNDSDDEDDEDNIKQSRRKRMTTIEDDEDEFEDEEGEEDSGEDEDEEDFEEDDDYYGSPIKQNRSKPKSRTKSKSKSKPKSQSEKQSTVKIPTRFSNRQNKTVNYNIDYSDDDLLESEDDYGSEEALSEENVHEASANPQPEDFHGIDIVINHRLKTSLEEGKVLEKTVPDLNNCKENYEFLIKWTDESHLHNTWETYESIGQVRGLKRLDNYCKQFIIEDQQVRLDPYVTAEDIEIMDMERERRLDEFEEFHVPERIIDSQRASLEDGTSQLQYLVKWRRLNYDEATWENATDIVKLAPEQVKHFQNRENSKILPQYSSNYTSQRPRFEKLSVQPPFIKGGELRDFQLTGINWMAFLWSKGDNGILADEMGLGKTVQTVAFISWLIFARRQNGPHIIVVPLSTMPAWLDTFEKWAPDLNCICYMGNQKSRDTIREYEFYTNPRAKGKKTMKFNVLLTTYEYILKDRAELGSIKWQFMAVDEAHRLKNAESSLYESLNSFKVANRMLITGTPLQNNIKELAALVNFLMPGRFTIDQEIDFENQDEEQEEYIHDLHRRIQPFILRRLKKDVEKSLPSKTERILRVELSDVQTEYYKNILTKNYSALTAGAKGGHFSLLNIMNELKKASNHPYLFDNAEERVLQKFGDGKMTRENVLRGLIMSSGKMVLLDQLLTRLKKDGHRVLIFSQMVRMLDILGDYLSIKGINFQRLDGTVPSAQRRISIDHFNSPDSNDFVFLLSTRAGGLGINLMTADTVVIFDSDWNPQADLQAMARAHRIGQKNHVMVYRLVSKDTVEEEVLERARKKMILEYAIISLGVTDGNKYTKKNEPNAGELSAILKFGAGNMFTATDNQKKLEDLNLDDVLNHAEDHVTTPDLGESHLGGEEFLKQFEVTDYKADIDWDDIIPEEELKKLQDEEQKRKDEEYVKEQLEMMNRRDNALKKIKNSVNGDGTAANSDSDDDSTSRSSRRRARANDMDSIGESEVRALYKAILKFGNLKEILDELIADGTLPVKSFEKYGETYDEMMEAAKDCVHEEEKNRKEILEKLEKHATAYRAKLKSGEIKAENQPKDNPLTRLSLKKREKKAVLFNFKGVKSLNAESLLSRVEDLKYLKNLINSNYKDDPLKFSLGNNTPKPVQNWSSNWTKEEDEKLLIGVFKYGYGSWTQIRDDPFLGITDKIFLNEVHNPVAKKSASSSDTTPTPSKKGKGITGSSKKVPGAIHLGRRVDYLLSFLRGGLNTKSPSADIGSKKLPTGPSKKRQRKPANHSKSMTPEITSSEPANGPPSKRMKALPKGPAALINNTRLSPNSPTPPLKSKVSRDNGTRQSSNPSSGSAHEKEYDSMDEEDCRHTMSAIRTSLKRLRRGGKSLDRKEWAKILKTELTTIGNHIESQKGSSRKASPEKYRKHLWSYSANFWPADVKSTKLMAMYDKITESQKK

On to `CC(C)CCCNC(=O)Nc1ccc(F)c(C(N)=O)c1`, for which the Percent Effect was -0.324% in [1]; 23.4% in experiment [2]; 0.112% in experiment [3]; 2.61% in [4]; -6.76% in [5]; 12.3% in experiment [6]. For the same compound, the Percent Effect in experiment [7] is 14.9%; in [8], 6.86%; in experiment [9], 30.6%; in experiment [10], -10.9%.

On to `N#Cc1c(C2CC2)cc(-c2ccc(O)cc2)nc1N`, for which the Percent Effect in experiment [1] is -6.18%; in [2], 2.7%; in experiment [3], 3.32%; in [4], -1.46%; in [5] it was 4.54%; in experiment [6] it was 23.6%. The Percent Effect in [7] is 48.6%; in experiment [8] it was -0.532%; in experiment [9], 7.32%; in experiment [10], -2.85%.

For the compound `NC(=O)CN1CCC(NC(=O)Nc2nccs2)CC1`, the Percent Effect in [1] was -1.25%; in experiment [2] it was 15.4%; in [3] it was -19.1%; in [4] it was 9.11%; in experiment [5], -0.82%; in experiment [6], 13.1%. Further, the Percent Effect in experiment [7] was 5.92%; in experiment [8], 1.44%; in [9], 20.5%; in experiment [10], -8.95%.

With `O=C(NCCCn1ccnc1)N1CCCC1c1cccs1` (stereo not given), the Percent Effect in experiment [1] is -1.21%; in experiment [2], 12.8%; in experiment [3], -12.2%; in experiment [4] it was 6.67%; in experiment [5], 8.2%; in experiment [6], 11%. For the same compound, the Percent Effect was -4.65% in [7], 7.18% in [8], 18.1% in experiment [9] and -5.02% in [10].

On to `CC(C)Cc1nc(OCC(N)=O)c(C#N)c2c1CCC2`, for which the Percent Effect was -2.5% in experiment [1]; 5.41% in experiment [2]; 10.8% in experiment [3]; -9.99% in experiment [4]; 1.75% in [5]; 19.4% in experiment [6]. Further, the Percent Effect in experiment [7] is 20.7%; in [8] it was 3.72%; in experiment [9], 7.32%; in experiment [10], -3.73%.

Consider `CN(C)CC(=O)N1CCC2(CCN(Cc3ccccn3)C2=O)C1` (stereo not given), for which the Percent Effect was -3.33% in experiment [1]; -1.3% in [2]; -3.23% in experiment [3]; -2.63% in [4]; -4.45% in experiment [5]; 12.6% in [6]. Besides, the Percent Effect in [7] is -1.64%; in experiment [8], 1.58%; in experiment [9], 7.69%; in [10] it was -2.1%.

As to `c1ncn(CC2CN(Cc3noc(C4CC4)n3)CCO2)n1` (stereo not given), the Percent Effect in experiment [1] was -7.36%; in experiment [2], 2.67%; in [3] it was 2.48%; in experiment [4], -1%; in experiment [5], -3.55%; in experiment [6], -1.1%. Besides, the Percent Effect in experiment [7] was 15.2%; in experiment [8], -1.58%; in experiment [9] it was 0%; in experiment [10], -8.55%.

As to `CN(C)c1cc(C(=O)N2CCN(S(C)(=O)=O)CC2)ccn1`, the Percent Effect in experiment [1] was -7.92%; in experiment [2] it was 10.3%; in experiment [3], -9.31%; in experiment [4] it was -5.35%; in experiment [5], -2.46%; in experiment [6] it was 6.23%. Further, the Percent Effect in experiment [7] was 25.7%; in experiment [8], 4.31%; in [9] it was 8.43%; in [10] it was -0.991%.

Consider `Cc1c[nH]nc1C1CCCCN1C(=O)Cn1cc(Cl)cn1` (stereo not given), for which the Percent Effect is -0.928% in [1]; 14.7% in [2]; -3.24% in experiment [3]; -2.96% in experiment [4]; 3.1% in experiment [5]; 15.1% in [6]. In addition, the Percent Effect in experiment [7] is 7.7%; in [8], 3.17%; in [9], 10%; in experiment [10], -20.3%.

On to `COc1ccc(CNCc2ccc(N3CCCCC3)nc2)cc1OC`, for which the Percent Effect is 0.873% in [1]; 15.4% in [2]; -8.85% in [3]; 5.92% in [4]; 2.87% in experiment [5]; 8.62% in experiment [6]. Also, the Percent Effect in experiment [7] is 2.97%; in experiment [8], 8.13%; in experiment [9] it was 25.3%; in experiment [10], -9.53%.

Turning to `CCOCC1CN(Cc2cnn(C)c2)Cc2ncn(CC3CC3)c21` (stereo not given), the Percent Effect was -6.63% in [1]; -1.3% in [2]; 9.29% in experiment [3]; -1.66% in experiment [4]; -3.64% in experiment [5]; 2.21% in experiment [6]. Besides, the Percent Effect is 10.9% in [7], 1.58% in [8], -5.13% in [9] and 0.231% in [10].

Regarding `O=C(NCCn1ccnc1)N1CCCC1c1ccsc1` (stereo not given), the Percent Effect in [1] is -1.45%; in experiment [2] it was 10.3%; in experiment [3], -12.8%; in experiment [4], 8.73%; in experiment [5], 1.64%; in [6], 17.7%. The Percent Effect in experiment [7] was -7.37%; in experiment [8], 6.22%; in experiment [9] it was 20.5%; in experiment [10], -4.56%.
